# Source: PubChem BioAssay
# The list is not random: actives were taken first. Their share in the collection is about 2.1%.
# CF NFkB block: cystic fibrosis NF-kB activation inhibition; KKLEB NF-kB-GFP reporter, PAF-induced, GFP fluorescence overnight; inhibition, % at 5 µM; actives 0.86% (n = 360,000); AID 588850;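 active = at least 50% inhibition at 5 µM, scaled per plate between neutral and stimulator controls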;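 also: PAF is a Pseudomonas aeruginosa culture filtrate used as stimulus; plate controls were PAF-stimulated DMSO wells for no effect and unstimulated DMSO wells for full effect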
# EWS-Fli block: EWS/Fli transcriptional activity inhibition; A673 NR0B1-luciferase reporter, viability-normalised; inhibition, % at 12.6 µM; actives 0.67% (n = 350,000);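 active = mean inhibition of at least 50% after viability correction, with every replicate also passing that limit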;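 also: firefly luciferase signal divided by Alamar Blue viability fluorescence both relative to DMSO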
# KKLEB cytotox: counter-screen for CF NF-kB inhibitors: cytotoxicity; KKLEB CF airway cells viability, ATPlite luminescence, overnight; stronger effect = lower value; cells stimulated with P. aeruginosa culture filtrate; activity change (cytotoxicity), % at 5 µM; actives 0.36% (n = 360,000); AID 602141;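 active = corrected activity change at or below -50% at 5 µM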
# PAX8 inh HTS: lowers PAX8-driven luciferase in RMG-I cells; RMG-I TPO-luciferase reporter, SteadyGlo, 24 h; inhibition, % at 12.6 µM; actives 1.2% (n = 360,000); AID 652154;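 active = mean replicate inhibition at least 60% with every replicate also reaching 60%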;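 also: luciferase light reporting Pax8 driven TPO promoter activity; plate controls were median of neutral control wells for no effect and mitoxantrone controls for full effect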
# HIF-2a block: HIF-2a inhibition | inhibition, % at 18.8 µM | 786-0 RCC cells HIF-2a reporter, luciferase luminescence, overnight | actives 0.72% (n = 360,000) | AID 624352;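 active = inhibition of the luminescence signal of 40% or more relative to plate controls, in a single-dose primary screen at 18.75 µM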
# Starred values were filed as active, the others as inactive; ? = inconclusive; / = not tested or not shown.
SMILES,CF NFkB block,EWS-Fli block,KKLEB cytotox,PAX8 inh HTS,HIF-2a block
C[C@@H]1CN([C@H](C)CO)C(=O)Cc2cc(NC(=O)C3CCCCC3)ccc2O[C@H]1CN(C)S(=O)(=O)c1ccccc1,/,-7,/,/,/
Cc1cc(=O)n2c3c(c4c(cc13)c(CN(C)C)cc(=O)n4C)OC2,-83,?,-2,104*,15
CC1CCN(CCc2nc3cc(NS(=O)(=O)c4ccccc4)ccc3n2C)CC1,8,/,3,93*,10
O=C(OCc1ccc(Br)cc1)c1cc([N+](=O)[O-])ccc1N1CCOCC1,-3,62*,-4,21,12
CCOC(=O)c1ccc(NC(=S)NC(=O)c2cncc(Br)c2)cc1,-19,19,10,-14,31
O=C(NCC1CCCO1)/C(=C\c1cccc([N+](=O)[O-])c1)NC(=O)c1ccccc1 (stereo unspecified),-4,4,-34,5,10
C[C@@H]1CN([C@@H](C)CO)C(=O)c2cc(NC(=O)c3ccccc3)ccc2O[C@@H](C)CCCCO[C@H]1CN(C)Cc1ccc(C(F)(F)F)cc1,/,11,/,88*,/
CCc1ccc2[nH]c3nc(N/N=C/c4ccc(O)cc4O)nnc3c2c1,8,39,-6,105*,15
Cc1ccc(NC(=O)c2cc(C)n(-c3ccccc3)c2C)cc1,-6,69*,-73*,19,54*
COc1cccc(C#Cc2ccc([C@H]3[C@@H](CO)N4C(=O)CN(C(=O)c5ccncc5)C[C@H]34)cc2)c1,/,-2,/,22,/
C[C@H](CO)N1C[C@H](C)[C@H](CN(C)S(=O)(=O)c2ccc(Cl)cc2)OCCCC[C@H](C)Oc2ccc(NC(=O)Nc3ccc(C(F)(F)F)cc3)cc2C1=O,/,-20,/,78*,/
Cc1cccc(NCc2ccc(O)c3ncccc23)c1C,32,47,-10,99*,11
COc1ccc([Si](C)(C)[C@H]2[C@H](CCO)O[C@@]3(C(=O)N(Cc4ccc(NC(C)=O)cc4)c4ccccc43)[C@@H]2C)cc1,/,-20,/,111*,/
Cc1csc(NC(=O)c2cc3c(s2)CCCCC3)n1,9,/,-63*,/,27
CSC(=S)NCc1cccnc1,24,23,-4,64*,10
O=C(NC[C@H]1CC[C@@H]2[C@@H](CN2S(=O)(=O)c2ccccc2[N+](=O)[O-])O1)c1cccnc1,/,3,/,/,/
Cc1ccc(-c2cnc3c(c2)C(=O)N([C@@H](C)CO)C[C@H](C)[C@H](CN(C)C(=O)c2ccc(F)cc2)O3)cc1,/,-3,/,/,/
CCCC#Cc1cnc2c(c1)C(=O)N([C@@H](C)CO)C[C@H](C)[C@@H](CN(C)Cc1ccc3c(c1)OCO3)O2,/,-3,/,-23,/
O=C(NCC(c1ccco1)N1CCc2ccccc21)C(=O)Nc1ccc(F)cc1F (stereo unspecified),39,58*,-22,30,7
Cc1cc(=O)n(C)c2ccccc12,-4,5,-24,-12,10
CO[C@H]1CN(C)C(=O)c2cc(NC(=O)c3nc4ccccc4s3)ccc2OC[C@@H](C)NC[C@@H]1C,/,54*,/,-22,/
Cc1ccc(-n2[nH]c(=O)c(-c3ccccn3)c2C)cc1,-7,74*,-7,75*,73*
CN(C)C(=O)C#Cc1ccccc1,-3,-2,-7,-6,3
N#C/C(=C/c1cn(-c2ccccc2)nc1-c1cccc(S(=O)(=O)N2CCCC2)c1)C(=O)NCc1ccco1,-19,/,3,-2,20
CC(=O)OC1(C(C)=O)CCC2C3CC(C(F)(F)F)C4=CC(=O)CCC4(C)C3CCC21C (stereo unspecified),19,5,-5,49,5
Cc1onc(-c2ccccc2)c1C(=O)NC(=S)NNC(=O)c1ccccc1O,-3,3,-2,31,20
O=C(CC(F)(F)F)N1C[C@@H]2[C@H](c3ccccc31)[C@H](CO)N2C(=O)CN1CCOCC1,/,4,/,0,/
O=C(/C=C/c1cccc([N+](=O)[O-])c1)c1ccc([N+](=O)[O-])o1,97*,81*,-89*,27,44*
Cc1ccc(COc2ccc(/C=N/NC(=O)c3ccc(CN4CCOCC4)cc3)cc2)cc1,-11,/,-21,-140,-51
COc1ccccc1/C=C1\SC(=S)N(CC(=O)Nc2nnc(C)s2)C1=O,/,60*,/,0,/
